The results in this text go back to the supplement of paper PMC8540655.

Values without a mark were called inactive.

One experiment deals with Aedes aegypti larvae. In words: larval motility relative to same well at 0 h (fraction); higher = more motile (less active compound), active = 0.4 or less. The conditions noted are these: 10 µM; 2 h. The protocol: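 MMV Pandemic Response Box compounds were tested at 10 µM (1% v/v DMSO) on Aedes aegypti larvae (18-24 h after hatching, about 10 per well, 96-well plates). Motility was quantified with INVAPP (200-frame movies) at 0, 2 and 24 h. Each well's motility was divided by its own 0 h score, and the median of 3 independent screens is reported.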
As to `O=C(CP(=O)(O)O)NCCc1cccc(Oc2ccccc2)c1`, the larval motility is 2.12.
On the same count and under the same terms, the value for `O=c1nc(N2CCN(CC3CCCCC3)CC2)sc2c([N+](=O)[O-])cc(C(F)(F)F)cc12` was 0.712; that for `CCc1nc(N)nc(N)c1C#CCc1ccccc1` was 0.589.
On the same count and under the same terms, the value for `CC(C)N(c1cc(-c2ccccc2)sc1C(=O)O)C(=O)[C@H]1CC[C@H](C)CC1` was 0.697.
The same measure, in the same setting: the value for `O=C(c1cc(O)nc2ccccc12)N1CCN(c2ccccc2)CC1` was 0.848.
Turning to `C[C@H]1[C@@H](c2cccc(C(F)(F)F)c2)OC(=O)N1C(=O)NCc1cncc2ccccc12`, the larval motility was 0.716.
On to `Cc1nc(-c2ccc(C3N(C)c4ccc(F)cc4C(=O)N3c3ccccc3)s2)cs1` (stereo not given), for which the larval motility was 0.613.
On the same count and under the same terms, the value for `COc1ccc(-n2cnc3cc(NCc4ccco4)ccc32)cc1` was 0.835; that for `CSc1ccc2c(c1)C(N1CCN(C)CC1)Cc1ccccc1S2` (stereo not given) was 1.08.
Same read-out and setting: the value for `c1cc(CN2CCCNCCNCCCNCC2)ccc1CN1CCCNCCNCCCNCC1` was 0.964.
Same read-out and setting: the value for `O=C(Nc1ccc(F)cc1)c1nn(-c2ccccc2)c(=O)cc1Cl` was 1.14; that for `N#Cc1cc([N+](=O)[O-])ccc1Oc1ccccc1Cl` was 1.05.
Consider `O=C(NNC(=S)Nc1ccc(Cl)cc1)c1ccncc1`, for which the larval motility was 0.695.
Same read-out and setting: the value for `Cc1ccn2c(C(=O)NCc3ccccc3)c(C)nc2c1` was 1.47; that for `CC(=O)Nc1cc(NS(=O)(=O)c2ccc(Cl)cc2)cc2c(Cl)n[nH]c12` was 0.744; that for `CN1c2ccc(Cl)cc2N(c2ccccc2)C(=O)c2cn(Cc3ccc(CN4CCOCC4)cc3)nc21` was 0.674.
On the same count and under the same terms, the value for `O=C1CCC(N2C(=O)c3ccccc3C2=O)C(=O)N1` (stereo not given) was 1.17; that for `CC(N)C(=O)NC(CCCCN)C(=O)NC(CCCNC(=N)N)C(=O)NC(Cc1c[nH]cn1)C(=O)NC(Cc1c[nH]cn1)C(=O)NCC(=O)NC(Cc1ccc(O)cc1)C(=O)NC(CCCCN)C(=O)NC(CCCNC(=N)N)C(=O)NC(CCCCN)C(=O)NC(Cc1ccccc1)C(=O)NC(Cc1c[nH]cn1)C(N)=O` (stereo not given) was 0.858; that for `O=C(O)c1sccc1S(=O)(=O)n1ccc2cc(Br)ccc21` was 0.657.
The same measure, in the same setting: to `NC(=O)c1cnc2ccc(S(=O)(=O)c3ccccc3)cc2c1Nc1ccc(O)cc1` belongs 1.25.

The same experiment, now with this note: 10 µM; 24 h.
In the case of `O=C(CP(=O)(O)O)NCCc1cccc(Oc2ccccc2)c1`, the larval motility is 1.06.
In the case of `O=c1nc(N2CCN(CC3CCCCC3)CC2)sc2c([N+](=O)[O-])cc(C(F)(F)F)cc12`, the larval motility was 1.04.
The same measure, in the same setting: to `CCc1nc(N)nc(N)c1C#CCc1ccccc1` belongs 0.658; to `CC(C)N(c1cc(-c2ccccc2)sc1C(=O)O)C(=O)[C@H]1CC[C@H](C)CC1`, 0.742.
Still for that read-out and setting: to `O=C(c1cc(O)nc2ccccc12)N1CCN(c2ccccc2)CC1` belongs 0.897; to `C[C@H]1[C@@H](c2cccc(C(F)(F)F)c2)OC(=O)N1C(=O)NCc1cncc2ccccc12`, 0.359 (active); to `Cc1nc(-c2ccc(C3N(C)c4ccc(F)cc4C(=O)N3c3ccccc3)s2)cs1` (stereo not given), 0.822.
The same measure, in the same setting: to `COc1ccc(-n2cnc3cc(NCc4ccco4)ccc32)cc1` belongs 1.63; to `CSc1ccc2c(c1)C(N1CCN(C)CC1)Cc1ccccc1S2` (stereo not given), 0.827; to `c1cc(CN2CCCNCCNCCCNCC2)ccc1CN1CCCNCCNCCCNCC1`, 0.915.
`O=C(Nc1ccc(F)cc1)c1nn(-c2ccccc2)c(=O)cc1Cl`: the larval motility is 0.91.
Same read-out and setting: to `N#Cc1cc([N+](=O)[O-])ccc1Oc1ccccc1Cl` belongs 1.15; to `O=C(NNC(=S)Nc1ccc(Cl)cc1)c1ccncc1`, 0.45; to `Cc1ccn2c(C(=O)NCc3ccccc3)c(C)nc2c1`, 2.35.
The same measure, in the same setting: to `CC(=O)Nc1cc(NS(=O)(=O)c2ccc(Cl)cc2)cc2c(Cl)n[nH]c12` belongs 0.752; to `CN1c2ccc(Cl)cc2N(c2ccccc2)C(=O)c2cn(Cc3ccc(CN4CCOCC4)cc3)nc21`, 0.985; to `O=C1CCC(N2C(=O)c3ccccc3C2=O)C(=O)N1` (stereo not given), 1.13.
Same read-out and setting: the value for `CC(N)C(=O)NC(CCCCN)C(=O)NC(CCCNC(=N)N)C(=O)NC(Cc1c[nH]cn1)C(=O)NC(Cc1c[nH]cn1)C(=O)NCC(=O)NC(Cc1ccc(O)cc1)C(=O)NC(CCCCN)C(=O)NC(CCCNC(=N)N)C(=O)NC(CCCCN)C(=O)NC(Cc1ccccc1)C(=O)NC(Cc1c[nH]cn1)C(N)=O` (stereo not given) was 1.19.
Regarding `O=C(O)c1sccc1S(=O)(=O)n1ccc2cc(Br)ccc21`, the larval motility was 0.741.
Same read-out and setting: the value for `NC(=O)c1cnc2ccc(S(=O)(=O)c3ccccc3)cc2c1Nc1ccc(O)cc1` was 1.01.
